Integrin act MD: activates integrin-mediated alleviation for muscular dystrophy. alpha7betagal myoblasts, beta-gal FDG fluorescence, 48 h. Potency, µM (highest dose often 38.3 µM), without a hit: at the top dose activation, usual class: activators. 350,000 tested, 0.064% active. AID 624291; active = well fitted activation curve with a large enough effect; inconclusive = small, poorly fitted or top-dose-only effect; inactive = no such curve, though single readings can be large or run the other way;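 also: potency is read from the fitted curve at half-maximal effect; 100% = response of the positive control SU9516; nearly all actives have a fitted effect of over 60% in size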
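Alpha7betagal+/- myoblasts (passage 13) were plated 16-24 hr, then exposed to compounds (1:260 dilution of DMSO stock) for 48 hours at 37C. After MPER lysis, β-galactosidase reporter activity was read as FDG fluorescence (ex 480/em 540) after 30 minutes.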
DRD3 agonist: D3 dopamine receptor (human) agonism; P35462; D3R DiscoveRx beta-arrestin cells, luminescence, 90 min; max activation, %; 410,000 tested, 0.58% active; AID 652048; in the data active = max activation above about 30%; also: 0% is about no effect
Target sequence (P35462 whole entry, looked up): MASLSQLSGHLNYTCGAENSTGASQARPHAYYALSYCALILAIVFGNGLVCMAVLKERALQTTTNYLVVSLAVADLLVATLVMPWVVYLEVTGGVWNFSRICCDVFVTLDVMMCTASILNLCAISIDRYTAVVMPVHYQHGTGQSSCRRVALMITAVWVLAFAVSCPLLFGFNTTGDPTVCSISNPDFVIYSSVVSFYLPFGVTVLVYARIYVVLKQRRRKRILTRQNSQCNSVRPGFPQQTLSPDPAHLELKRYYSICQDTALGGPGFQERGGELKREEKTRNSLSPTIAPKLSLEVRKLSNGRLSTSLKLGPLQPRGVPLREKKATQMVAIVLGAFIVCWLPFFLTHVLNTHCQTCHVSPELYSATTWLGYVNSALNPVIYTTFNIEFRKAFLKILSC
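Cells at 1500/well, incubated overnight, then treated with pinned compounds (dopamine as control) for 90 min at 37 degrees C. DiscoveRx reagent added for 30 - 60 minutes at room temperature; luminescence read.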
DRD3 antagonist: antagonists of human D3 dopamine receptor. max response, negative = inhibition, %. P35462. 360,000 tested, 2.5% active. D3R cells, DiscoveRx beta-arrestin luminescence, antagonist mode; stronger effect = lower value. AID 652054; in the data active = max response below about -50%; inconclusive = no clear call, values can overlap the other calls; also: % is scaled to controls: 0 for no effect and ±100 for the full control effect
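Cells expressing the human receptor were seeded at 1500 cells/well, incubated overnight at 37 degrees C in 5% CO2, then exposed to library compounds with dopamine controls for 90 minutes at 37 degrees C before luminescent detection.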
An asterisk follows results filed as active; ? = inconclusive; nt = not tested or not shown; [ ] = remark or other dose. Rows were chosen to be rich in hits. Some 2.9% of all compounds tested hit in one or more screens of this group.

SMILES	Integrin act MD	DRD3 agonist	DRD3 antagonist
O=c1c2ccccc2[nH]c(=S)n1CCN1CCCCC1	-27.8%	-13.0	-13.9
Cc1csc(=O)n1CC(=O)OCc1nnc(-c2ccc(Cl)cc2)o1	13.2%	-11.2	-22.2
CCOc1c(OC(C)=O)ccc(/C=C2\N=C(SCC)SC2=O)c1[N+](=O)[O-]	-20.7%	0.7	-70.2*
CCCN[C@H]1CCc2nc(N)sc2C1	nt	87.7*	4.6
CC(=O)c1ccc(NC(=O)CN2CCN(CC(=O)Nc3ccc(C(C)=O)cc3)CC2)cc1	14.6%	3.9	9.2
COc1ccc(CC(=O)OCC(=O)NCc2ccc(Cl)cc2)cc1	-35.1%	-4.3	-16.1
CCOC(=O)SC1=N/C(=C\c2ccc(N(C)C)cc2)C(=O)S1	-14.0%	-45.3	-54.0*
Cc1nn(-c2ccccc2)c2sc(C(=O)n3cccn3)cc12	14.6%	-11.4	?
Cc1cc(N)ncc1[N+](=O)[O-]	23.2%	5.7	8.5
CCC(=O)NC(=S)Nc1ccc(-c2nc3ccccc3s2)cc1	8.4%	-14.2	0.0
CCn1c(C)c(CS(=O)(=O)c2ccccc2)[nH]c1=O	-64.3%	-12.1	-71.0*
O=C(NC(c1ccc(-c2ccccc2)cc1)c1cnccn1)C1CCN(Cc2ccc3c(c2)OCO3)CC1 (stereo not given)	nt	-9.4	-65.8*
COc1ccc(CCN(C)c2ccc(C(N)=O)cc2[N+](=O)[O-])cc1OC	?	-5.6	-2.0
CCOC(=O)c1c(-c2cccc([N+](=O)[O-])c2)csc1N	-8.6%	9.1	14.4
COc1ccccc1CN(C)C(=O)CN1CCN(S(=O)(=O)c2ccc3c(c2)OCCCO3)CC1	24.3%	-5.4	-3.5
F[B-](F)(F)COc1ccccc1	28.6%	-1.6	0.0
CCOC(=O)c1c(C2COc3ccccc3O2)csc1NC(=O)c1ccccc1 (stereo not given)	-26.2%	33.2*	-7.8
Cc1ccc(SC2=C(Sc3ccc(C)cc3)C(=O)c3ccccc3C2=O)cc1	-16.4%	-18.3	-113.8*
NS(=O)(=O)c1ccc(-c2ccc(C=O)o2)cc1	-8.4%	-3.9	5.3
O=S1(=O)CCOC[C@H](c2ccccc2)N1Cc1cccc(F)c1	12.4%	8.4	?
Nc1ncc(-c2ccc(F)cc2)nc1N1CCN(CCO)CC1	nt	-13.6	-21.1
CCCCOCCOCCOCc1cc2c(cc1CCC)OCO2	nt	9.3	nt
NC(=O)c1ccccc1N/C=C/C(=O)c1ccc(Cl)cc1	15.1%	-10.9	-12.2
Cc1noc(C)c1COc1ccc(C(=O)N2CCN(c3ccccc3O)CC2)cc1	20.0%	1.3	0.2
c1ccc(Cn2cc(CN3CCCCO3)c(-c3ccc4c(c3)OCO4)n2)cc1	0.0%	3.0	22.6
SMILES	Integrin act MD	DRD3 agonist	DRD3 antagonist
O=C(NCC(c1ccco1)N1CCOCC1)c1ccc(Cl)cc1 (stereo not given)	-0.5%	-15.0	6.6
O=C(NNC(=O)c1ccccc1Br)c1cccs1	-8.9%	4.9	2.8
O=C(NCc1ccccc1)c1cccc(COc2cc(Cl)ccc2Cl)c1	?	-5.0	-71.6*
O=C(c1cc(-c2ccc3c(c2)OCO3)on1)N1CCN(c2ccc(F)cc2)CC1	15.0%	-9.6	8.2
O=C(Nc1ccc(F)cc1)c1ccc(S(=O)(=O)N2CCOCC2)o1	7.1%	10.9	4.1
Cc1cccc(C)c1C(=NCCN(C)C)c1ccccc1	-9.1%	-11.2	?
c1ccc(-c2nc3ccccc3[nH]2)cc1	nt	-26.3	-93.6*
Cc1ccc(CC(=O)NC2CCN(Cc3ccccc3)CC2)cc1	26.7%	-9.6	-55.1*
O=C(NCCCCc1ccccc1)C1CC(c2ccccc2C(F)(F)F)=NO1 (stereo not given)	-7.2%	4.7	10.7
CC(C)(CO)NCc1cccc(OCc2ccc(Cl)cc2)c1	-48.8%	-0.1	8.0
Clc1cccc(Cl)c1CNCCCSc1ncccn1	-2.9%	-6.5	-3.2
CCn1c(SCC(=O)Nc2sc3c(c2C#N)CCC(C(C)(C)C)C3)nnc1-c1ccco1 (stereo not given)	5.4%	12.9	37.9
Cc1ccc(NC(=O)CCN2CCN(C/C=C/c3ccccc3)CC2)cc1	-20.7%	-7.1	-52.9*
Cc1cc(NCc2ccccc2)nc2ccccc12	6.5%	-5.1	-57.3*
